Assay outcomes as filed in PubChem.
CYP2C19 inhib = blockers of cytochrome P450 2C19 activity – biochemical, luminescence, ADME assay, primary screen. P33261. CYP2C19 Supersomes, luciferin-H EGE luminescence, 30 min. inhibition, % at 5 µM. actives 21% (n = 96,000). AID 778, 2007;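 active = CYP2C19 inhibition above a set limit at 5 µM in the primary screen, cut at about 50% in these data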;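 also: plate controls were negative control wells for no effect and 2.5 mM tranylcypromine positive control for full effect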
Target sequence (P33261 whole entry, looked up): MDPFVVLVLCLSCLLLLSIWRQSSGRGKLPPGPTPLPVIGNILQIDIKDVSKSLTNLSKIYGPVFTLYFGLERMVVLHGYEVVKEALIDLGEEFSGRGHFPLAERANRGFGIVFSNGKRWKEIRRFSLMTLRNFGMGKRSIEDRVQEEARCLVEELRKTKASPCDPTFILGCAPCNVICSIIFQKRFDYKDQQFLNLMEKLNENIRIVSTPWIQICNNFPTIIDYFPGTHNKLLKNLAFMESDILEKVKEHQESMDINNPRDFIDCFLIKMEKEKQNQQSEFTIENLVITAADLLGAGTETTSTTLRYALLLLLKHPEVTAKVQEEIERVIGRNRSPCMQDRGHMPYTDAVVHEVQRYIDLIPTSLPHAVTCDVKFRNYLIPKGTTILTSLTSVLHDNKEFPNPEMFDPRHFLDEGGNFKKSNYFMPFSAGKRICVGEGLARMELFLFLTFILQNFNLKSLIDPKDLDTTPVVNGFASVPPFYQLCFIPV
Cav3 T inh = Cav3.2 calcium influx blockers – cell-based, Fluo-4 calcium fluorescence, FDSS, MLSMR library, primary screen; actives 4% (n = 100,000); Cav3.2-expressing cells; active compounds read low; B-score at 10 µM; Voltage-dependent T-type calcium channel subunit alpha-1H (Homo sapiens), O95180;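 active = single-dose well whose peak fluorescence ratio is a statistical outlier from its plate by either plate-standardised score or position-corrected B-score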
CYP2C19 activ = human CYP2C19 activators, primary screen, biochemical, luminescence | Cytochrome P450 2C19 (Homo sapiens), P33261 | recombinant CYP2C19, luciferin-H EGE luminescence; active compounds read high; 0 = fully inhibited enzyme, 1 = untreated enzyme | activation factor at 5 µM | 96,000 tested, under 10 active | AID 1025, 2008;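 active = activation factor of at least 2 at 5 µM in the primary screen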;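 also: 0 = wells with 2.5 mM tranylcypromine and 1 = vehicle-only wells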
CYP2C9 act = human CYP2C9 activators, primary screen, biochemical, luminescence; Cytochrome P450 2C9 (Homo sapiens), P11712; recombinant CYP2C9, luciferin-H conversion; active compounds read high; factor 1 = untreated enzyme, 0 = blocked; activation factor at 5 µM; actives 1.4% (n = 96,000); AID 1024, 2008;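 active = activation factor of 2 or more for CYP2C9 at a 5 µM dose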;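 also: 0 = sulfaphenazole-blocked wells and 1 = vehicle-only wells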
CYP2C9 inh = blockers of cytochrome P450 2C9 activity – biochemical, luminescence, ADME assay, primary screen | inhibition, % at 5 µM | actives 20% (n = 96,000) | CYP2C9 Supersomes, luciferin-H conversion | P11712;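 active = blocking of liver enzyme CYP2C9 beyond about 50% at 5 µM, limit read from the data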
Starred values were filed as active, the others as inactive; . = not tested or not shown. Only some compounds are listed: those with a hit (about 27% of all), similar ones and a draw of the others.

SMILES	CYP2C19 inhib	Cav3 T inh	CYP2C19 activ	CYP2C9 act	CYP2C9 inh
CCN(CC)S(=O)(=O)c1ccc2[nH]c(=O)[nH]c2c1	10	0.081	0.9	1.1	-11
Cc1ccc(-c2cc(C(=O)NCc3cnn(C)c3C)c3cc(Br)ccc3n2)cc1	13	-0.6	0.9	0.4	63*
COc1cccc(OC)c1C(=O)Nn1c(C2CCC2)nc2ccccc2c1=O	9	0.29	0.9	0.7	26
O=C(COC(=O)C12CC3CC(CC(C3)C1)C2)NCCc1ccccc1	53*	-2.4	0.5	0.1	85*
CC(C)(C)c1cc(CN2CCCC(O)C2)c(O)c(C(C)(C)C)c1 (stereo unspecified)	21	-0.92	0.8	0.6	37
O=C(Nc1nc(=O)c2ccccc2s1)c1ccc(Cl)cc1	62*	-0.36	0.4	0.6	39
Clc1ccc(Cn2c(-c3cccnc3Cl)nc3ccccc32)cc1	82*	-4	0.2	0.4	65*
CC1(C)Cc2c(c(-c3ccccc3)[nH]c(=O)c2C#N)CS1	27	0.89	0.7	1.2	-22
Cc1ccc(-c2noc(CCCC(=O)N3CCOCC3)n2)cc1	18	-0.091	0.8	0.9	5
O=C(NNC(=S)NC(=O)c1cccnc1)c1ccc(Cl)cc1	2	-2.7	1	0.4	63*
O=S(=O)(NC1CCCCC1)c1ccc(Cl)s1	90*	-0.081	0.1	0.2	85*
CCN(CC)S(=O)(=O)c1ccccc1/C=N\O	49	-0.1	0.5	0.9	10
CCCc1cc(C(=O)OC)c(NC(=O)c2cc(C)on2)s1	.	0.04	.	.	.
CC1=C(C(=O)OC(C)C)C(c2ccc(Br)s2)NC(=O)N1 (stereo unspecified)	82*	-1.7	0.2	0.7	33
CCCSCCCNC(=O)Cn1cc2c(n1)CCC(C)C2 (stereo unspecified)	51*	-2.6	0.5	0.5	47
CC(C)CNCC(=O)N1c2ccccc2Sc2ccccc21	-1	0.7	1	0.9	5
CSCCC(NS(=O)(=O)c1ccc(Cl)cc1)C(=O)OCC(=O)N(C(C)C)C(C)C (stereo unspecified)	43	-3.4*	0.6	0.7	26
COc1ccc(CCNc2oc(COc3ccccc3Cl)nc2C#N)cc1OC	.	-5.8*	.	.	.
COC(=O)c1cc(NC(=O)Cc2coc3cc(OC)ccc23)cc(C(=O)OC)c1	58*	-0.75	0.4	0.1	92*
COc1ccc(C(CC(=O)N2CCN(c3ccccc3)CC2)c2c(OC)cc(OC)c3ccc(=O)oc23)cc1 (stereo unspecified)	.	-2.5	.	.	.
Cc1cc(N2CCN(C/C=C/c3ccccc3)CC2)n2ncnc2n1	21	0.91	0.8	0.5	52*
COCC(=O)Nc1nc2ccc(S(C)(=O)=O)cc2s1	63*	0.076	0.4	0.2	77*
COc1ccc(CNC(=O)C(C)N=C2NS(=O)(=O)c3ccccc32)cc1OC (stereo unspecified)	8	-0.22	0.9	0.8	15
CCOC(=O)c1ccc(NC(=O)c2ccc(NC(=O)c3ccccc3)cc2)cc1	12	-0.91	0.9	0.6	42
CC(C)(C)NC(=O)CSc1nc(-c2ccccc2)c(-c2ccccc2)[nH]1	11	-1	0.9	0.9	12
SMILES	CYP2C19 inhib	Cav3 T inh	CYP2C19 activ	CYP2C9 act	CYP2C9 inh
C=CCNc1oc(Cc2cccc3ccccc23)nc1C#N	100*	-3	0	0.4	65*
O=C(CCSc1nc(-c2ccco2)cc(C(F)(F)F)n1)NCC1CCCO1 (stereo unspecified)	67*	0.047	0.3	1.4	-39
O=S(=O)(c1ccccc1)N1CCN(Cc2cccc(Cl)c2)CC1	70*	-1.4	0.3	0.4	61*
CCOC(=O)C1CCCN(c2nc3ccccc3nc2C(C#N)C(=O)OCCOC)C1 (stereo unspecified)	22	.	0.8	0.6	35
Cc1onc(-c2ccccc2)c1C(=O)NCCc1ccc(S(N)(=O)=O)cc1	6	-0.19	0.9	1	-2
CCC(C)[C@H](Nc1nc(-c2ccccc2)nc2c1oc1ccccc12)C(=O)O (stereo partly specified)	3	0.024	1	1	2
COc1ccccc1NC(=O)CSc1nnc(CNC(=O)COc2ccc(Cl)cc2)o1	59*	-3.2	0.4	2.2*	-122
COc1ccc(NC(=O)C2CCN(S(=O)(=O)c3cccc4cccnc34)CC2)cc1	9	-0.52	0.9	1.5	-53
Cc1ccc(-n2nnnc2SCC(=O)N2c3ccccc3NC(=O)C2(C)C)cc1	11	-0.86	0.9	0.9	13
COc1ccc(C(c2nnnn2C2CCCCC2)N2CCN(c3ccc(OC)cc3)CC2)cc1 (stereo unspecified)	72*	-6.4*	0.3	0.1	85*
COc1ccccc1CNC(=O)CCNS(=O)(=O)c1cccc2nsnc12	80*	0.94	0.2	2.3*	-129
O=S(=O)(Nc1ccc2c(c1)nc1n2CCOC1)c1ccccc1	2	0.065	1	0.8	17
COC(=O)C1CCN(C(=O)COc2ccc(Cl)cc2)CC1	86*	-0.34	0.1	0.7	31
CCOc1ccccc1N1CCN(C(=O)Nc2cccc(Cl)c2)CC1	45	-6.1*	0.6	1.3	-27
CCn1c(SCc2nc3ccccc3c(=O)[nH]2)nnc1-c1cccnc1	90*	-0.5	0.1	1.1	-6
COc1ccc(Cl)cc1NC(=O)N(C)Cc1c(C)nn(C)c1C	86*	-1.2	0.1	2.4*	-143
Cn1c(=O)c2cc(S(=O)(=O)N3CCC(c4ccccc4)CC3)ccc2n(C)c1=O	20	2.3	0.8	0.3	68*
Cc1ccc(OCCCN2CCCC2)c(C)c1	16	0.56	0.8	1	2
COC(=O)c1ccc(C(=O)OC)c(NC(=O)CN(c2ccc3c(c2)OCO3)S(C)(=O)=O)c1	89*	-1.2	0.1	0.2	76*
O=C(Cn1cc(C(=O)c2ccco2)c2ccccc21)NCc1ccco1	24	-0.013	0.8	0.6	37
Nc1c(NCCCN2CCOCC2)c2ccccc2oc1=O	-6	0.74	1.1	1	-2
COc1ccc(CC(=O)Nc2nnc(SCc3ccccc3)s2)cc1S(=O)(=O)N1CCOCC1	91*	-3.2	0.1	0.1	90*
CC(C)CCNC(=O)C1CCN(c2nc3ccccc3o2)CC1	19	-0.051	0.8	0.8	22
CC1CCC(NC(=O)CN2C(=O)C3CCCN3c3ncc(Cl)cc32)CC1 (stereo unspecified)	38	-6.5*	0.6	0.6	44
O=C(NCc1ccco1)C1CC(c2ccc(C(F)(F)F)cc2)=NO1 (stereo unspecified)	.	-1.1	.	.	.
